The nature of assay [1]: BSK_3C_VCAM1: BioMAP Diversity Plus: 3C Assay for Vascular cell adhesion molecule 1 (VCAM1) Biomarker Activity (AID 2282999). The following applies: BioMAP 3C HUVEC, VCAM1 ELISA, cytokine-stimulated; actives raise or lower the signal. Summed up:
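HUVEC primary cells, 24 h compound exposure; VCAM-1 by ELISA; gain/loss of signal fitted bidirectionally vs DMSO baseline.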

The nature of assay [2]: BSK_4H_Eotaxin3: BioMAP Diversity Plus: 4H Assay for Eotaxin 3 Biomarker Activity (AID 2283000).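 Also: CCL26 protein level quantified by ELISA in parallel with SRB cytotoxicity check.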 The following applies: primary human endothelial cells (HUVEC); actives raise or lower the signal. The method, boiled down:
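ELISA quantitation of CCL26 (Eotaxin-3) protein from chemically dosed human vascular endothelial cells at 24 h; increases and decreases both scored relative to DMSO-treated baseline.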

Assay [3] addresses human Peroxisome Proliferator-activated Receptor delta (PPARd), PPARD (gene 5467) (UniProt Q03181). In words: ATG_PPARd_TRANS: Attagene TRANS-FACTORIAL HepG2 Assay for human Peroxisome Proliferator-activated Receptor delta (PPARd) (AID 2283002; active = hit-call score of the fitted dose curve at least 0.9, where 1 is the maximum). The method, boiled down: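 Fluorescence from capillary electrophoresis of labelled RT-PCR reporter fragments gives the signal; DMSO sets baseline. Cells: HepG2 transiently carrying GAL4-UAS reporter units plus chimeric nuclear receptor-Gal4 proteins, exposed to chemicals for 24 h.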

Read-out in assay [4]: Intercellular Adhesion Molecule 1 (ICAM1), ICAM1 (gene 3383)
In words: BSK_3C_ICAM1: BioMAP Diversity Plus: 3C Assay for Intercellular Adhesion Molecule 1 (ICAM1) Biomarker Activity (AID 2283003). The conditions noted are these: primary human endothelial cells (HUVEC); actives raise or lower the signal. The method, boiled down:
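ELISA readout of ICAM1 in human umbilical vein endothelial cells in the 3C system, taken 24 h post-dose. Gain or loss of signal versus DMSO was fitted in both directions, with SRB total-protein staining run in parallel.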

A short description of assay [5]: BSK_3C_Proliferation: Cell Proliferation Assessment in the BioMAP Diversity Plus: 3C Assay (AID 2283006).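 As to AC50: potency may reflect either rise or fall in cell number versus DMSO.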 The conditions noted are these: primary human endothelial cells (HUVEC). Summed up: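 Proliferation as total protein: sulforhodamine B (0.1%) stain of TCA-fixed subconfluent human umbilical vein endothelial cells, absorbance 560 nm, 48 h after dosing. Activity fitted in both directions against DMSO baseline.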

Assay [6] addresses Peroxisome proliferator-activated receptor gamma (Homo sapiens) (UniProt P37231). In words: ATG_PPARg_TRANS: Attagene TRANS-FACTORIAL HepG2 Assay for human Peroxisome Proliferator-activated Receptor-gamma (PPARg) (AID 2283007; active = hit-call score of the fitted dose curve at least 0.9, where 1 is the maximum). Summed up: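 Multiplexed reporter transcription units in HepG2, 24 h dosing, reporter transcripts quantified by fluorescent RT-PCR and capillary electrophoresis. Increase over DMSO scored.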

For assay [7], the target named is Nuclear receptor subfamily 1 group I member 2 (Homo sapiens) (UniProt O75469). In words: ATG_PXR_TRANS: Attagene TRANS-FACTORIAL HepG2 Assay for human Pregnane X Receptor (PXR) (AID 2283008; active = hit-call score of the fitted dose curve at least 0.9, where 1 is the maximum). The method, boiled down:
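Trans-factorial format: exogenous NR-Gal4 fusion activity, not endogenous factor, in transfected human HepG2 liver cells. After 24 h dosing, RNA isolated, reverse-transcribed, amplified and resolved by capillary electrophoresis; induction scored versus DMSO.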

Assay [8] deals with human Retinoic Acid Receptor gamma (RARg), RARG (gene 5916) (UniProt P13631). As to the kind of experiment: ATG_RARg_TRANS: Attagene TRANS-FACTORIAL HepG2 Assay for human Retinoic Acid Receptor gamma (RARg) (AID 2283009; active = hit-call score of the fitted dose curve at least 0.9, where 1 is the maximum). Summed up: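 Transactivation of exogenous RARg-Gal4 fusion measured as reporter transcript induction after 24 h in transfected HepG2 cells. RNA reverse-transcribed, amplified, fluorescently labeled and resolved by capillary electrophoresis; increase relative to DMSO.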

Assay [9] has as its target Retinoic acid receptor RXR-alpha (Homo sapiens) (UniProt P19793). As to the kind of experiment: ATG_RXRa_TRANS: Attagene TRANS-FACTORIAL HepG2 Assay for human Retinoid X Receptor alpha (RXRa) (AID 2283012; active = hit-call score of the fitted dose curve at least 0.9, where 1 is the maximum). Summed up: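 TRANS format reporting activity of exogenous RXRa-Gal4 chimera in transiently transfected HepG2, 24 h exposure. Reporter transcripts quantified by RT-PCR with capillary electrophoresis, with gain of signal scored relative to DMSO.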

Assay [10] has as its target human Retinoid X Receptor beta (RXRb), RXRB (gene 6257) (UniProt P28702). In words: ATG_RXRb_TRANS: Attagene TRANS-FACTORIAL HepG2 Assay for human Retinoid X Receptor beta (RXRb) (AID 2283013; active = hit-call score of the fitted dose curve at least 0.9, where 1 is the maximum). The method, boiled down: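 Readout is reporter transcript induction after 24 h dosing. It is measured by RT-PCR of total RNA followed by fluorescent capillary electrophoresis. HepG2 liver cells carry transfected multiple reporter units driven by an exogenous RXRb-Gal4 fusion; activity is relative to DMSO.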

Read-out in assay [11]: E-selectin (Homo sapiens) (UniProt P16581)
As to the kind of experiment: BSK_3C_Eselectin: BioMAP Diversity Plus: 3C Assay for Eselectin Biomarker Activity (AID 2283015).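 Also: cell surface E-selectin protein quantified by ELISA 24 h after dosing.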 The following applies: primary human endothelial cells (HUVEC); actives raise or lower the signal. The method, boiled down:
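Endpoint derived by bidirectional fitting against DMSO vehicle; signal is ELISA-detected E-selectin from primary HUVEC at 24 h post-dosing, with parallel SRB staining (0.1% SRB, 560 nm) flagging cytotoxicity.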

Read-out in assay [12]: Interleukin-1 alpha (IL1a), IL1A (gene 3552)
As to the kind of experiment: BSK_BE3C_IL1a: BioMAP Diversity Plus: BE3C Assay for Interleukin-1 alpha (IL1a) Biomarker Activity (AID 2283016). The following applies: primary human bronchial epithelial cells; actives raise or lower the signal. The method, boiled down:
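IL-1a measured by ELISA after 24 h treatment of human primary bronchial epithelial cells, with gain or loss of signal fitted versus DMSO. Parallel cultures stained with SRB gauge overt cytotoxicity.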

Read-out in assay [13]: Monocyte Chemoattractant Protein-1 (MCP1), CCL2 (gene 6347)
As to the kind of experiment: BSK_3C_MCP1: BioMAP Diversity Plus: 3C Assay for Monocyte Chemoattractant Protein-1 (MCP1) Biomarker Activity (AID 2283017). The conditions noted are these: primary human endothelial cells (HUVEC); actives raise or lower the signal. Summed up:
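Using human vascular primary endothelium, researchers measured MCP-1 by ELISA 24 h after treatment, with DMSO serving as negative control for bidirectional fitting.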

Read-out in assay [14]: Monocyte Chemoattractant Protein-1 (MCP1), CCL2 (gene 6347)
In words: BSK_4H_MCP1: BioMAP Diversity Plus: 4H Assay for Monocyte Chemoattractant Protein-1 (MCP1) Biomarker Activity (AID 2283018). The conditions noted are these: primary human endothelial cells (HUVEC); actives raise or lower the signal. Summed up:
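ELISA of MCP-1 (CCL2) 24 h after chemical dosing of HUVEC in the BioMAP 4H system. Gain or loss versus DMSO fitted; parallel SRB staining (560 nm) tracked overt cytotoxicity.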

The target in assay [15] is human Retinoic Acid Receptor beta (RARb), RARB (gene 5915) (UniProt P10826). In words: ATG_RARb_TRANS: Attagene TRANS-FACTORIAL HepG2 Assay for human Retinoic Acid Receptor beta (AID 2283004; active = hit-call score of the fitted dose curve at least 0.9, where 1 is the maximum). The method, boiled down: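 Fluorescent capillary-electrophoresis detection of GAL4-UAS reporter mRNA defines the endpoint, with induction over DMSO-treated wells scored as activity. Transiently transfected human hepatoma HepG2 cells expressing exogenous NR–Gal4 proteins are exposed to test chemicals for 24 h.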

Assay [16] concerns the target human RAR-related Orphan Receptor gamma (RORg), RORC (gene 6097) (UniProt P51449). As to the kind of experiment: ATG_RORg_TRANS: Attagene TRANS-FACTORIAL HepG2 Assay for human RAR-related Orphan Receptor gamma (RORg) (AID 2283011; active = hit-call score of the fitted dose curve at least 0.9, where 1 is the maximum). Summed up:
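Chimeric RORg-Gal4 transactivation in transfected HepG2; 24 h exposure; RT-PCR/capillary electrophoresis readout of reporter mRNA, DMSO baseline.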

Assay [17] deals with Retinoic acid receptor alpha (Homo sapiens) (UniProt P10276). In words: ATG_RARa_TRANS: Attagene TRANS-FACTORIAL HepG2 Assay for human Retinoic Acid Receptor alpha (RARa) (AID 2283005; active = hit-call score of the fitted dose curve at least 0.9, where 1 is the maximum). Summed up:
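HepG2 transiently transfected with multiplex GAL4-UAS reporter units including a human RARa–GAL4 chimera; 24 h compound exposure. Reporter mRNA quantified by RT-PCR, 6-FAM labeling and capillary electrophoresis; gain of signal versus DMSO.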

Assay [18] has as its target human RAR-related Orphan Receptor beta (RORb), RORB (gene 6096) (UniProt Q92753). In words: ATG_RORb_TRANS: Attagene TRANS-FACTORIAL HepG2 Assay for human RAR-related Orphan Receptor beta (RORb) (AID 2283010; active = hit-call score of the fitted dose curve at least 0.9, where 1 is the maximum). The method, boiled down: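 Read-out is reporter mRNA induction, quantified by RT-PCR with fluorescent capillary electrophoresis, 24 h post-dose in transiently transfected HepG2 expressing exogenous NR-Gal4 chimera. Activity fitted upward versus DMSO.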

Assay [19] deals with human Thyroid Receptor alpha (THRa1), THRA (gene 7067) (UniProt P10827). As to the kind of experiment: ATG_THRa1_TRANS: Attagene TRANS-FACTORIAL HepG2 Assay for human Thyroid Receptor alpha (THRa1) (AID 2283014; active = hit-call score of the fitted dose curve at least 0.9, where 1 is the maximum). Summed up: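 Measured here is mRNA from a GAL4-UAS reporter in transfected HepG2 cells carrying a Gal4-fused receptor, 24 h post-dose. DMSO served as negative control and baseline.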

Molecules are shown by their SMILES. Records with an inconclusive call do not appear. The source holds several records for some structures; these can differ, active in one and inactive in another. The source made the active and inactive calls. The calls were made as follows, unless noted: active = hit-call score of the fitted dose curve at least 0.9, where 1 is the maximum; inactive = score below 0.9.

Chain of Retinoic acid receptor alpha (Homo sapiens) (P10276 whole entry, looked up, the tested form may be a part): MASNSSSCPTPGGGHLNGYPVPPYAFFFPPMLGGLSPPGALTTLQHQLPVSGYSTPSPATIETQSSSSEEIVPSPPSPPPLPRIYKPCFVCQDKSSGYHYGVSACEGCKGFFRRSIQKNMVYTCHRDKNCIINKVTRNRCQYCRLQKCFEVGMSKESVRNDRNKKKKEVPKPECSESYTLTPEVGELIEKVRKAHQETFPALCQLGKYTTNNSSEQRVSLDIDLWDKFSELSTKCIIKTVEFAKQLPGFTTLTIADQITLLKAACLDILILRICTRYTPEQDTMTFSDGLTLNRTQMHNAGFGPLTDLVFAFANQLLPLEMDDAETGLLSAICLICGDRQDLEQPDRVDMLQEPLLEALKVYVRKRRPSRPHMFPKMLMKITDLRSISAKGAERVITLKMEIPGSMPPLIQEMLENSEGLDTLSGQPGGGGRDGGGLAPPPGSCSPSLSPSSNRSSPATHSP
Chain of human RAR-related Orphan Receptor gamma (RORg), RORC (gene 6097) (P51449 whole entry, looked up, the tested form may be a part): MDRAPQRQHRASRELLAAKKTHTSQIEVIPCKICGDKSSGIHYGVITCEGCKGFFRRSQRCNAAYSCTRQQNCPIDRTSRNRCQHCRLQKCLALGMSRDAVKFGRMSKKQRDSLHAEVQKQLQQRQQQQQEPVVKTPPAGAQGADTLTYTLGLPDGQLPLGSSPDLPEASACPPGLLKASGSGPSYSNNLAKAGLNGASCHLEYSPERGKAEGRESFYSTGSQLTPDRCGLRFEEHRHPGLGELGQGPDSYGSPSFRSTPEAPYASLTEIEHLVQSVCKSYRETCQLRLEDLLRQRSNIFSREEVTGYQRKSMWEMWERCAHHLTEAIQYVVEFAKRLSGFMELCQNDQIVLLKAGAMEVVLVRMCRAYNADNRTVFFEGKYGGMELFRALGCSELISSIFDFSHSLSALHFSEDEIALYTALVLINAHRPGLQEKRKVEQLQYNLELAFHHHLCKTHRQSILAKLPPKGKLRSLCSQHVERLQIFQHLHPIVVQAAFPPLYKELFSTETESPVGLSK
Chain of human Retinoic Acid Receptor beta (RARb), RARB (gene 5915) (P10826 whole entry, looked up, the tested form may be a part): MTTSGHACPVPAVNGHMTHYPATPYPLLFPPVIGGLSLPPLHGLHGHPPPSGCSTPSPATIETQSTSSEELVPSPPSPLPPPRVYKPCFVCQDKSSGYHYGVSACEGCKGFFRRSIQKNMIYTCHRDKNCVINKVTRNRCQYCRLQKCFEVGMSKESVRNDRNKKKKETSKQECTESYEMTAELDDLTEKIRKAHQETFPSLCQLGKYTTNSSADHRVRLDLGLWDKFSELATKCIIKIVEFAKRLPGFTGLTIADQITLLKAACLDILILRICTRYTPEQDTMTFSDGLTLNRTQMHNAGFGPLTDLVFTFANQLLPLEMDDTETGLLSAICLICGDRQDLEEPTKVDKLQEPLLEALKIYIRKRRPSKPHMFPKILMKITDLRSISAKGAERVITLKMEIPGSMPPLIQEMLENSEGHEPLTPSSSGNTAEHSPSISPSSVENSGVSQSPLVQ
Chain of human Thyroid Receptor alpha (THRa1), THRA (gene 7067) (P10827 whole entry, looked up, the tested form may be a part): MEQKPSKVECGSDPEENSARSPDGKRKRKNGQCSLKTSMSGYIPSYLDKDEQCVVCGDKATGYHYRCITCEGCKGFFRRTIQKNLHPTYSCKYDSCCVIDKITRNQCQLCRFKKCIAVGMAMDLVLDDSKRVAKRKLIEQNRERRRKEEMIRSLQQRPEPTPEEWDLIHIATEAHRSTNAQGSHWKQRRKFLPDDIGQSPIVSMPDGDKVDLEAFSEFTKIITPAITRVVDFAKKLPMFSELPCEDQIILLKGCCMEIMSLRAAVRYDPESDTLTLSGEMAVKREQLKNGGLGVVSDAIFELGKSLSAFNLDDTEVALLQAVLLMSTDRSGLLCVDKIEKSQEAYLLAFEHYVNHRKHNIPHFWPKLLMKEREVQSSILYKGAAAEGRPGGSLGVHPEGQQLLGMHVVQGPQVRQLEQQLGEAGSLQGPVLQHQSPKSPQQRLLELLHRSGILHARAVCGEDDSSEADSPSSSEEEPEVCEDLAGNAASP
Chain of human Peroxisome Proliferator-activated Receptor delta (PPARd), PPARD (gene 5467) (Q03181 whole entry, looked up, the tested form may be a part): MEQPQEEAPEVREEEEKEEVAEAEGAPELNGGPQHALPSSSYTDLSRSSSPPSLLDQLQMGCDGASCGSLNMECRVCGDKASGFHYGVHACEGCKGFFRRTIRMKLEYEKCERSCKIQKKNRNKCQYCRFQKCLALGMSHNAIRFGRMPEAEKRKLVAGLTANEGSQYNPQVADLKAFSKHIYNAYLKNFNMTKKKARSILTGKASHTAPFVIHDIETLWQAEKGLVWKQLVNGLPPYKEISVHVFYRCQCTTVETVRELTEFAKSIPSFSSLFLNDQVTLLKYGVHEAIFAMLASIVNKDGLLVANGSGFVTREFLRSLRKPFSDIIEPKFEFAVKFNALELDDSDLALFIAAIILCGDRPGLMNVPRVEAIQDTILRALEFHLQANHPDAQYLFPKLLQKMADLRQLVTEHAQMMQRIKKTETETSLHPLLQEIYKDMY
Chain of Nuclear receptor subfamily 1 group I member 2 (Homo sapiens) (O75469 whole entry, looked up, the tested form may be a part): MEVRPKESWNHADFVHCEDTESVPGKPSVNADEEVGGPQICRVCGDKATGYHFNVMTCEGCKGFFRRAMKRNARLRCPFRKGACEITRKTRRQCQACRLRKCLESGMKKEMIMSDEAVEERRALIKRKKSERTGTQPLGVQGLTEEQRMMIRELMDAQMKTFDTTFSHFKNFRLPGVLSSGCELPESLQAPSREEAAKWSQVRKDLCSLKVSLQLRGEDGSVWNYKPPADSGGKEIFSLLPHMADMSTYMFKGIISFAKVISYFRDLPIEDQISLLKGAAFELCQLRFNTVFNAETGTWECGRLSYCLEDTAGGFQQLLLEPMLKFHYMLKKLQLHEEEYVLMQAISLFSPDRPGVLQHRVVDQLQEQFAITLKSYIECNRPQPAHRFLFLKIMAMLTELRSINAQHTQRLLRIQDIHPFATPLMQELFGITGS
Chain of human RAR-related Orphan Receptor beta (RORb), RORB (gene 6096) (Q92753 whole entry, looked up, the tested form may be a part): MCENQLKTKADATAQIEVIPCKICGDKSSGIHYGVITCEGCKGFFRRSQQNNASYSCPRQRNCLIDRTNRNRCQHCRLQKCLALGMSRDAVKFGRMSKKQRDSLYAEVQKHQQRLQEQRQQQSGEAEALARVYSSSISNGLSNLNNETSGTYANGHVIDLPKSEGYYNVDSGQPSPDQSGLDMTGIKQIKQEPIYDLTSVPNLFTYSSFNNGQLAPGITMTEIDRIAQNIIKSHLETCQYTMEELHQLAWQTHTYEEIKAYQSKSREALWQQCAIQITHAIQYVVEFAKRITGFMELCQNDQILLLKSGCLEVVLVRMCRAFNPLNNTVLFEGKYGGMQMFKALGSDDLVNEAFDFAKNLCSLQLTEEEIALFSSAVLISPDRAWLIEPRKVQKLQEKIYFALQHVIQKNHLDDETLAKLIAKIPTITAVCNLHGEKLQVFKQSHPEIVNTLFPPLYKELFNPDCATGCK
Chain of E-selectin (Homo sapiens) (P16581 whole entry, looked up): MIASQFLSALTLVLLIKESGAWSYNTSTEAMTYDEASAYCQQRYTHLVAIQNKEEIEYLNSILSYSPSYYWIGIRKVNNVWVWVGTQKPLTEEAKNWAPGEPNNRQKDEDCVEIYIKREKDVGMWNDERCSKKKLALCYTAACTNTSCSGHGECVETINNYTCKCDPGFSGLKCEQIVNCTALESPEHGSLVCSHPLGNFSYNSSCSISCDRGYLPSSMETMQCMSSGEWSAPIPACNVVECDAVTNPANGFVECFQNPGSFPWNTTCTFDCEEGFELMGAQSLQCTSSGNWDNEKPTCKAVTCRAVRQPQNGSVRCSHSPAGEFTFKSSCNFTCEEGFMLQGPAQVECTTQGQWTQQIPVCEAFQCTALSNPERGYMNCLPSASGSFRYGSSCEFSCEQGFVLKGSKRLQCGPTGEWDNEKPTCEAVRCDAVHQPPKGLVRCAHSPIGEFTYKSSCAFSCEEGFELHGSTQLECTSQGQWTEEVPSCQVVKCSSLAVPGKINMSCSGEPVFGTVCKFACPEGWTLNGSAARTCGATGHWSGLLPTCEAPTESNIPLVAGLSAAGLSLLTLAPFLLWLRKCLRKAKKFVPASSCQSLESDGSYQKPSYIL
Chain of human Retinoic Acid Receptor gamma (RARg), RARG (gene 5916) (P13631 whole entry, looked up, the tested form may be a part): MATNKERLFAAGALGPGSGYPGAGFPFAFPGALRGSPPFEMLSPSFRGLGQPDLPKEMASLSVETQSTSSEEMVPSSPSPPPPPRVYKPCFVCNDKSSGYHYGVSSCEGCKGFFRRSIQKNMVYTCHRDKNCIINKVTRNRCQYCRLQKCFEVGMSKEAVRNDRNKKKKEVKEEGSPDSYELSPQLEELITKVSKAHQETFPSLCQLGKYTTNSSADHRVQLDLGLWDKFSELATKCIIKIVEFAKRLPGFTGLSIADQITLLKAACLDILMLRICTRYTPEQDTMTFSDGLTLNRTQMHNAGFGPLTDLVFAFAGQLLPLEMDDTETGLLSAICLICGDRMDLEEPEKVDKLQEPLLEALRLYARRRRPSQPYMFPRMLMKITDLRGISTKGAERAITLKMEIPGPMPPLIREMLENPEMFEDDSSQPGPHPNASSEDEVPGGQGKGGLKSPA
Chain of Retinoic acid receptor RXR-alpha (Homo sapiens) (P19793 whole entry, looked up, the tested form may be a part): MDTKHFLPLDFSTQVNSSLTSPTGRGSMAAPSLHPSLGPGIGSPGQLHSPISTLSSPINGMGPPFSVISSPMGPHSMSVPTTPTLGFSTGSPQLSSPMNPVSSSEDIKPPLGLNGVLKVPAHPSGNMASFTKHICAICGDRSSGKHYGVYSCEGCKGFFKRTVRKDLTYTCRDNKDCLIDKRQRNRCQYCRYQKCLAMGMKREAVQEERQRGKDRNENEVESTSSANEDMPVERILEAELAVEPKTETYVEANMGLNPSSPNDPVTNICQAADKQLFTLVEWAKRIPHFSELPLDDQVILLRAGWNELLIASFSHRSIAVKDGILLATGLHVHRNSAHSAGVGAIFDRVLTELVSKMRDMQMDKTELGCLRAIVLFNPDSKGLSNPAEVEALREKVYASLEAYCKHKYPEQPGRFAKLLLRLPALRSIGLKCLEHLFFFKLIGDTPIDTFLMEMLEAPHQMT

Take `COc1nc(C)nc(NC(=O)NS(=O)(=O)c2ccccc2OCCCl)n1`: the outcome in [1], in [2], in assay [3], in assay [4], in assay [5] and in [6] was inactive. The compound was called inactive in assay [7], in assay [8], in assay [9], in assay [10], in [11] and in assay [12]. In addition, the outcome in assay [13] and in assay [14] was inactive. In assay [7], the AC50 is 40 µM (active).
For `COC(=O)c1ccc(I)cc1S(=O)(=O)NC(=O)Nc1nc(C)nc(OC)n1`, the result in [1], in assay [2], in [4], in assay [5], in assay [6] and in [11] was inactive. Besides, the outcome in assay [13] and in assay [14] was inactive.
Regarding `CCSC(=O)N(CC(C)C)CC(C)C`, the outcome in assay [1], in assay [2], in assay [4], in [15], in assay [5] and in assay [6] was inactive. Also, the call in [16], in [9], in assay [10], in assay [11], in [12] and in assay [13] was inactive. Besides, the result in [14] was inactive.
With `CCOC(=O)[C@H](C)Oc1ccc(Oc2nc3ccc(Cl)cc3o2)cc1`, the outcome in [1], in [2], in assay [4], in [17], in [5] and in assay [6] was inactive. The compound was classed as inactive in [7], in assay [8], in assay [18], in assay [9], in [10] and in assay [11]. The result in assay [12], in assay [13] and in assay [14] was inactive.
Turning to `COCCO`, the outcome in assay [1], in assay [2], in [4], in [15], in assay [17] and in assay [5] was inactive. Also, the call in assay [6], in assay [7], in assay [8], in assay [18], in assay [16] and in assay [9] was inactive. Moreover, the compound was classed as inactive in [10], in assay [11], in [12], in assay [13] and in assay [14].
As to `CSC(=O)c1cccc2nnsc12`, the result in assay [1], in [2], in assay [4], in [5], in assay [6] and in assay [8] was inactive. Moreover, the compound was called inactive in [10], in assay [19], in [11], in assay [13] and in assay [14].
As to `CCOC(=O)COc1cc(-n2ncc(C(F)(F)F)c(C)c2=O)c(F)cc1Cl`, the outcome in assay [1], in assay [2], in assay [4], in assay [15], in assay [17] and in assay [5] was inactive. The compound was classed as inactive in assay [6], in [7], in [8], in assay [16], in [10] and in assay [19]. The outcome in [11], in assay [12], in assay [13] and in [14] was inactive.
Consider `C=CCOC(Cn1ccnc1)c1ccc(Cl)cc1Cl` (stereo unspecified), for which the outcome in [1], in [2], in [3], in [4], in assay [7] and in assay [16] was inactive. Also, the call in assay [10], in assay [11], in assay [12] and in assay [13] was inactive. Further, the AC50 in assay [5] was 21.5 µM (active); in assay [6], 71.7 µM (active); in assay [14] it was 27.7 µM (active).
For the compound `COC(=O)c1c(Cl)nn(C)c1S(=O)(=O)NC(=O)Nc1nc(OC)cc(OC)n1`, the result in assay [1], in assay [2], in assay [3], in [4], in assay [5] and in [6] was inactive. Further, the call in assay [7], in [8], in assay [18], in [19], in assay [11] and in [13] was inactive. Also, in assay [14], the outcome was inactive.

What is called AC50 is the concentration giving half of the maximal activity seen.

(Values after PubChem BioAssay (EPA / NIEHS).)
